# Calls of active or inactive are those of the source. How the source made its calls: active means hit-call score of the fitted dose curve at least 0.9, where 1 is the maximum; inactive means score below 0.9.
# Read-out: Alpha-fetoprotein (AFP) gene, AFP (gene 174)
# Experiment: LTEA_HepaRG_AFP: Life Technologies and Expression Analysis (LTEA) Assay for Alpha-fetoprotein (AFP) gene using HepaRG (AID 2283472);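 on AC50: AFP transcript by TaqMan qRT-PCR normalized to ACTB GAPDH and POLR2A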
# Conditions: mRNA level, 48 h; actives raise or lower the signal
# Method: It is a marker of Undifferentiated hepatocyte.Data from the assay component LTEA_HepaRG_AFP was analyzed into 1 endpoint. This assay endpoint, LTEA_HepaRG_AFP, was analyzed with bidirectional fitting relative to DMSO as the negative control and baseline of activity. Using a type of inducible reporter, measures of mRNA induction for gain or loss-of-signal activity can be used to understand regulation of transcription factor activity. To generalize the intended target to other relatable targets, this assay endpoint is annotated to the background measurement intended target family, where the subfamily is assay control.
# A total of 1060 chemcials from the ToxCast library were tested in eight-point concentration-response experiments. Cell culture and cytotoxicity assays were conducted at Thermo Fisher Scientific's Custom Services facility (Madison, WI). A single lot of human HepaRG cells (Thermo Fisher Scientific, Frederick, MD) was used for the cell culture experiments. 96-well format collagen type I coated plates of human HepaRG cells were prepared using established methods. Briefly, cryopreserved HepaRG cells were thawed, plated at a density of approximately 100,000 cells/well in HepaRG Thaw, Plate, and General Purpose media (HPRG770, Thermo Fisher Scientific), and incubated for 48 hours. 0.5% DMSO was selected as vehicle control to balance the requisite need of DMSO in HepaRG cultures to maintain differentiation (for example, baseline metabolism, proportions of hepatocytes vs. cholangiocytes), while enabling further hepatic receptor pathway activation (for example, PXR and CAR) in response to chemical exposure. 48 hours after plating, the culture medium was replaced with HepaRG Serum-Free Incudtion Media. Cells were exposed to each test chemical in duplicate and maintained in CO2 incubators for another 48 hours. Chemical plates were thawed to room temperature and 200x concentrations of treatment groups were prepared. 8-point conentration-reponse curves were made with the highest exposure at 100 uM, followed by half-log dilutions, all in 0.5% DMSO. Each test plate contained variouse controls, induction positive controls (1mM phenobarbital), cytotoxicity positive controls ([…] aflatoxin B1), vehicle controls (0.5% DMSO), and total lysis controls (0.5% DMSO). Cell morphology images were taken using an Essen IncuCyte FLR automated microscope, with six 96-well plates imaged in about 24 minutes. Images were captured and exported and JPEG files. Spent culture media was transfered to black-well plates for the LDH assay, and remaining media was sorted at -80 C for later use. Cells were treated with RLT buffer and frozen until shipped for gene expression analysis. Total RNA was isolated from the cell suspension in 75 uL of Buffer RLT (Qiagen, Germantown, MD 20874) by Quintiles/Expression Analysis (Durham, NC) using a custom isolation procedure. Total RNA from each plate well was transferred to a preamplification plate. Fluidigm's 96.96 Dynamic ArrayTM (Fluidigm, Amsterdam, the Netherlands) technology was used for gene expression analyses by quantitative reverse transcription polymerase chain reaction (qRT-PCR, performed by Quintiles/Expression Analysis, Durham, NC)89. Standard TaqManTM Assays (Applied Biosystems/ThermoFisher Scientific, Foster City, CA) were used to assess the expression of 93 genes selected based on their selectivity and sensitivity to important hepatic receptors known to be modulated by environmental chemicals; importance in human hepatocyte functionality; and hepatotoxicity. Three "housekeeping" endogenous control genes were also included and used for normalization: actin beta (ACTB), Glyceraldehyde 3 phosphate dehydrogenase (GAPDH) and RNA Polymerase II Subunit A (POLR2A). qRT-PCR was conducted according to the manufacturer's protocol.
SMILES,outcome,AC50
O=C(N[C@H]1CN2CCC1CC2)c1cc2ccoc2cn1,inactive,
ClC(Cl)=C(c1ccc(Cl)cc1)c1ccc(Cl)cc1,inactive,
CC(c1ccc(O)cc1)(c1ccc(O)cc1)c1ccc(O)cc1,inactive,
CCC(C)(CC)c1cc(NC(=O)c2c(OC)cccc2OC)on1,,28.9 µM (active)
Clc1ccc(C(c2ccccc2Cl)C(Cl)(Cl)Cl)cc1 (stereo not given),,36.3 µM (active)
Cc1cc2c3c(c1)C(c1ccccc1)=N[C@@H](NC(=O)c1ccncc1)C(=O)N3CC2,,50 µM (active)
Cc1cc(O)ccc1Cl,inactive,
CC(C)(O)C(=O)Nc1ccc([N+](=O)[O-])c(C(F)(F)F)c1,inactive,
Cc1ccccc1CO[C@@H]1C[C@@]2(C(C)C)CC[C@]1(C)O2,inactive,
C=CC(N)=O,inactive,
CCNc1nc(NC(C)C)nc(SC)n1,,50 µM (active)
CCC(=O)O[C@H]1CC[C@H]2[C@@H]3CCC4=CC(=O)CC[C@]4(C)[C@H]3CC[C@]12C,inactive,
CCCCCCCCCC[N+](C)(C)CCCCCCCCCC,inactive,
NS(=O)(=O)C(F)(F)C(F)(F)C(F)(F)C(F)(F)C(F)(F)C(F)(F)C(F)(F)C(F)(F)F,,11.4 µM (active)
CN(C)CCO,inactive,
CCC(C)(c1ccc(O)cc1)c1ccc(O)cc1,,50 µM (active)
c1ccc(-c2ccccc2)cc1,inactive,
CC#Cc1cc(C)nc(Nc2ccccc2)n1,,26.4 µM (active)
Oc1c(Cl)c(Cl)c(Cl)c(Cl)c1Cl,,3.19 µM (active)
N#Cc1ccc(N(CC(N)=O)CC(F)(F)F)cc1C(F)(F)F,inactive,

SMILES,outcome,AC50
CC1=C2C[C@H]3[C@@H](CC=C4C[C@@H](O)CC[C@@]43C)[C@@H]2CC[C@]12O[C@@H]1C[C@H](C)CN[C@H]1[C@H]2C,inactive,
Cc1ccccc1[N+](=O)[O-],inactive,
CCOP(=S)(OCC)SCSC(C)(C)C,,29.5 µM (active)
C=CC(=O)NCNC(=O)C=C,inactive,
O=S(=O)(O)C(F)(F)C(F)(F)C(F)(F)C(F)(F)C(F)(F)C(F)(F)F,inactive,
Cc1ccccc1O,inactive,
C[C@]12CCC(=O)C=C1CC[C@@H]1[C@@H]2CC[C@@]2(C)[C@H]1CC[C@]2(C)O,,63.6 µM (active)
O=C(O)C(F)(F)C(F)(F)C(F)(F)C(F)(F)C(F)(F)C(F)(F)C(F)(F)C(F)(F)C(F)(F)F,,23 µM (active)
CCC(C)c1cc([N+](=O)[O-])cc([N+](=O)[O-])c1O (stereo not given),,2.35 µM (active)
Clc1ccc(C(Cl)(Cl)Cl)cc1,inactive,
Cc1cc(-c2ccc(N)c(C)c2)ccc1N,,34 µM (active)
CN(C)c1nc(=O)n(C2CCCCC2)c(=O)n1C,inactive,
O=C(O)C(F)(F)C(F)(F)C(F)(F)C(F)(F)C(F)(F)C(F)(F)C(F)(F)C(F)(F)F,,78.4 µM (active)
CO/C=C(/C(=O)OC)c1ccccc1COc1cccc(C(F)(F)F)n1,,4.93 µM (active)
Oc1ccc(Cl)cc1Cl,inactive,
Nn1cnnc1,inactive,
O=C(NC(=O)c1cc(F)c(F)cc1Cl)Nc1cc(F)ccc1N1CCC(C(=O)O)CC1,inactive,
COc1ccc(O)c(C(C)(C)C)c1,inactive,
CCSC(=O)N(CC)C1CCCCC1,inactive,
ClC1=C(Cl)[C@]2(Cl)[C@@H]3[C@@H](Cl)[C@H]4O[C@H]4[C@@H]3C1(Cl)C2(Cl)Cl,,21.9 µM (active)

# Source: PubChem BioAssay (EPA / NIEHS)
